Laboratory results reported in PubChem BioAssay (NCATS).
Records with an inconclusive call do not appear. Where a call stands in place of a potency, no number is given. Activity calls are given as the source filed them. Calls come from the whole dose curve; as a rule, active = well fitted inhibition curve with a large enough effect; inconclusive = small, poorly fitted or top-dose-only effect; inactive = flat fitted curve, though single readings scatter.

Tested on: WaGa
Test: qHTS assay to identify novel small-molecules to repurpose for Merkel cell carcinoma treatment (AID 1296009); note: nearly all actives have a fitted effect of over 60% in size
Details: MCC and control cell lines, CellTiter-Glo viability, 72 h; series mostly up to 46 µM
In short: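 Luminescence from CellTiter-Glo, read 10 min after addition at room temperature, reported viability following a 72 hr, 37 degree celsius treatment with NPC or MIPE compounds in titration; values normalized to plate controls.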
Potency is the fitted concentration of half-maximal effect.

SMILES	Potency
O=C(O)C=Cc1ccc(Cn2ccnc2)cc1	inactive
C[C@H]1COc2c(N3CCN(C)CC3)c(F)cc3c(=O)c(C(=O)O)cn1c23	inactive
C#C[C@]1(O)CC[C@@H]2[C@@H]3CCc4cc(O)ccc4[C@H]3CC[C@@]21C	inactive
COc1cc(C(C)C)c(Oc2cnc(NC(CO)CO)nc2N)cc1I	inactive
C=C1C[C@@]2(O)O[C@@]3(C[C@H]2C(C)C)[C@H](C)CC[C@H]13	inactive
CC(Cc1ccc(O)c(O)c1)(NN)C(=O)O (stereo not drawn)	inactive
CN(C)CC[C@H](c1ccc(Cl)cc1)c1ccccn1	inactive
CC(=O)NC(CS)C(=O)O (stereo not drawn)	inactive
C=C1CCC2[C@](C)(CO)C(O)CC[C@]2(C)C1CC=C1C(=O)OCC1O (stereo partly drawn)	inactive
O=C(O)[C@H](CC(=O)N1C[C@@H]2CCCC[C@H]2C1)Cc1ccccc1	inactive
COc1cccc2c1C(=O)c1c(O)c3c(c(O)c1C2=O)C[C@@](O)(C(=O)CO)C[C@H]3O[C@H]1C[C@H](N)[C@H](O)[C@H](C)O1	74.3 nM (active)
COc1cc(N2CCC(C(N)=O)CC2)ccc1Nc1nc(N)c(Cl)c(Nc2ccccc2S(=O)(=O)C(C)C)n1	16600 nM (active)
CC[C@H](CC[C@@H](C)[C@H]1CC[C@H]2[C@@H]3CC=C4C[C@@H](O)CC[C@]4(C)[C@@H]3CC[C@]12C)C(C)C	inactive
CCNC(=O)c1cc2c(-c3cc(OCCN4CCCC4)c(Cl)cc3Cl)nc(N)nc2s1	1180 nM (active)
OCCN1C[C@H](O)[C@@H](O)[C@H](O)[C@@H]1CO	inactive
C=C(C)[C@@H]1CC[C@]2(C(=O)O)CC[C@]3(C)[C@H](CC[C@@H]4[C@@]5(C)CC[C@H](O)C(C)(C)[C@@H]5CC[C@]43C)[C@@H]12	inactive
Cn1cc(C[C@@H](N)C(=O)O)c2ccccc21	inactive
CC(=O)N[C@@H]1[C@H](O[C@@H]2c3ccc(c(Cl)c3)Oc3cc4cc(c3O[C@H]3O[C@H](CO)[C@@H](O)[C@H](O)[C@H]3NC(=O)CCCCCCCC(C)C)Oc3ccc(cc3Cl)C[C@H]3NC(=O)[C@H](N)c5ccc(O)c(c5)Oc5cc(O)cc(c5)[C@H](NC3=O)C(=O)N[C@H]4C(=O)N[C@H]3C(=O)N[C@@H]2C(=O)N[C@@H](C(=O)O)c2cc(O)cc(O[C@H]4O[C@H](CO)[C@@H](O)[C@H](O)[C@H]4O)c2-c2cc3ccc2O)O[C@H](CO)[C@@H](O)[C@@H]1O	inactive
CCCCCCCCCCCC(CC1OC(=O)C1CCCCCC)OC(=O)C(CC(C)C)NC=O (stereo not drawn)	inactive
COc1cc(C(=O)NC2CCN(C)CC2)ccc1Nc1ncc2c(n1)N(C1CCCC1)CCC(=O)N2C(C)C	1870 nM (active)
CCOC(=O)N1CCN([N+]([O-])=NOc2ccc([N+](=O)[O-])cc2C#N)CC1	3720 nM (active)
Cc1[nH]c(C=C2C(=O)Nc3ccccc32)c(C)c1CCC(=O)O	187 nM (active)
O=C1NC(O)CCN1[C@@H]1O[C@H](CO)[C@H](O)[C@H]1O (stereo partly drawn)	inactive
